# Shown are actives, neighbours in structure and some others; about 1.8% of the full set was active somewhere.
# Neddylation inh: inhibitors of human cullin neddylation; P61081+Q13564; TR-FRET cullin neddylation, biochemical; calls only at 25 µM; 360,000 tested, 0.58% active; in the data active = inhibition above about 36%
# MBD2 inh: MBD2-methylated oligo binding inhibition; Q9UBB5; inhibition, % at 4.4 µM; 370,000 tested, 0.31% active; TR-FRET, MBD2 binding to methylated oligonucleotide; in the data active = inhibition above about 13%
# Target sequence (Q9UBB5 whole entry, looked up): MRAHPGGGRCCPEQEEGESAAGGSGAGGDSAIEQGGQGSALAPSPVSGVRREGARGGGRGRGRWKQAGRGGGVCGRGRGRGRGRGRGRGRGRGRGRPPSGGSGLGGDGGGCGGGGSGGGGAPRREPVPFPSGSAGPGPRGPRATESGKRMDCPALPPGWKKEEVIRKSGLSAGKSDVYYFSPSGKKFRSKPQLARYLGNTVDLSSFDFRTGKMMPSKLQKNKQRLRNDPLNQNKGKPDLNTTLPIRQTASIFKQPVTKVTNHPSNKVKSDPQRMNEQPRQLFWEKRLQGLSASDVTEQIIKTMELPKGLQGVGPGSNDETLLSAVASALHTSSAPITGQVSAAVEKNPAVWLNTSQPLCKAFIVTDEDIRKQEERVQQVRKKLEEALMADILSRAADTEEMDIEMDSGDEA
# UHRF1 MBD2 ctr: blocks human UHRF1 binding to methylated DNA | Q96T88 | UHRF1 binding to methylated oligo, TR-FRET | inhibition, % at 4.4 µM | 370,000 tested, 0.75% active | AID 687016; in the data active = inhibition above about 21%;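 also: UHRF1 SRA domain binding a hemimethylated CpG hairpin DNA probe; 0% = median of test compound wells and 100% = reference inhibitor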
# UBC13 polyUb: blocks human UBC13 polyubiquitin chain formation | 330,000 tested, 0.47% active | TR-FRET | AID 485273 | P61088 | inhibition, % at 20 µM; in the data active = inhibition above about 45%, passing the limit was not always enough
# Target sequence (P61088 whole entry, looked up): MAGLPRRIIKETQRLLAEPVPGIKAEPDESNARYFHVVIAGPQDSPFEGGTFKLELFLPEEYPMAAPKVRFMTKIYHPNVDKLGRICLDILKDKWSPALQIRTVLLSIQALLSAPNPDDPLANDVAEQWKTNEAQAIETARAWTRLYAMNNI
# The depositor's hits bear a star; i = inactive; · = not tested or not shown; + = active, no number.
SMILES,Neddylation inh,MBD2 inh,UHRF1 MBD2 ctr,UBC13 polyUb
Cc1nnc(SCC(C)C)[nH]c1=O,i,-5,22*,0
O=C(CCN=C1NS(=O)(=O)c2ccccc21)OCC(=O)c1ccccc1,i,0,32*,-10
O=C(NCC(c1cccs1)N1CCOCC1)c1ccc([N+](=O)[O-])cc1 (centres undefined),i,1,25*,7
COc1cc(-c2c(C(=O)c3ccccc3)[nH]c(N)c2C(N)=O)ccc1F,i,1,95*,·
CCN(c1ccc(OC)cc1)S(=O)(=O)c1nnc(NC(=O)CC(C)C)s1,i,0,-1,-3
CC(NS(=O)(=O)c1ccc(Cl)cc1)C(=O)NCc1ccco1 (centres undefined),i,10,25*,-1
O=C(O)c1cc2nccc(-c3ccco3)n2n1,·,-2,-2,28
COC(=O)C1CN(C(=O)C(C)Oc2ccccc2F)c2ccccc2O1 (centres undefined),i,5,2,-8
CS(=O)(=O)N(CC(=O)Nc1ccc(S(=O)(=O)N2CCCC2)cc1)c1cccc(F)c1,i,6,28*,-7
O=S(=O)(NCc1ccco1)c1ccc(Cl)cc1Cl,i,0,-2,2
O=C(CCNS(=O)(=O)c1ccccc1C(F)(F)F)NCCCN1CCOCC1,i,9,-1,3
CCOC(=O)C1CCN(CC(O)COCc2ccc3c(c2)OCO3)CC1 (centres undefined),i,-5,0,-6
CN(C)NC(=S)Nc1ccc2nc(-c3ccccn3)c(-c3ccccn3)nc2c1,i,0,7,-11
Cc1ccc(NC2CCCN(C(=O)c3snnc3C)C2)cc1C (centres undefined),i,3,3,-4
CCOc1ccc(NC(=O)CCc2c(C)noc2C)cc1OC,i,-2,-2,-8
O=C(O)CCCCCNS(=O)(=O)c1c(Cl)cccc1Cl,i,-5,0,-3
NC(=O)C1CCN(Cc2nnnn2Cc2ccco2)CC1,i,1,1,-1
CCCCCC(=O)Nc1ccc(N2CCN(C(=O)c3ccccc3)CC2)cc1,i,-4,-4,-1
O=S(=O)(Nc1nc2ccccc2nc1N1CCc2ccccc2C1)c1ccc(Br)cc1,+,-13,-12,·
Cc1c(C(=O)N2CCCCC2)c(S(=O)(=O)N2CCN(c3ccccc3F)CC2)c(C)n1C,i,3,-2,-1
O=C(NC1CCN(C(=O)Nc2ccccc2)CC1)C1CCCCC1,i,-3,2,4
O=C(N/N=C/c1ccc(OC(=O)c2ccccc2Cl)cc1)c1cc(O)cc(O)c1,i,12,37*,26
O=C(COc1cccnc1[N+](=O)[O-])NC1CCS(=O)(=O)C1 (centres undefined),i,8,26*,-6
CCC(=O)N1CCc2cc(S(=O)(=O)CCC(=O)Nc3nc(C)cs3)ccc21,i,1,0,5
Cc1cc(N2CCOCC2)c2c(N)c(Br)cc(C)c2n1,i,-4,-1,-12
SMILES,Neddylation inh,MBD2 inh,UHRF1 MBD2 ctr,UBC13 polyUb
N#C/C(=C\c1ccccc1[N+](=O)[O-])C(=O)NCc1ccccc1,i,11,25*,-2
Cc1ccc(-c2nc3ncccc3o2)cc1NC(=O)C(C)(C)C,+,5,-1,4
CC1CCCCN1S(=O)(=O)c1ccc(C(=O)N(CCCN(C)C)c2nc3ccc(Br)cc3s2)cc1 (centres undefined),i,2,2,52*
O=c1[nH]c(-c2cccnc2)nc2ccccc12,i,5,-1,0
N/C(=N\OC(=O)Cc1cccs1)c1ccccc1,i,9,21*,1
CC(=O)N1c2ccc(S(=O)(=O)N3CCCC3C(=O)NCc3ccccc3Cl)cc2CC1C (centres undefined),i,3,49*,4
CCCn1c(N)c(N(CCOC)C(=O)CSc2ccccc2)c(=O)[nH]c1=O,i,-9,1,6
CCOC(=O)C(C)Oc1cc(Cl)c(C=O)cc1OC (centres undefined),i,-1,62*,5
COc1ccc(C(=O)CSc2nnc(CNC(=O)c3ccc(S(=O)(=O)N(C)C)cc3)o2)cc1,i,-6,-1,0
COC(=O)c1ccc2nc(-c3ccco3)c(Cc3ccc(C)cc3)n2c1,·,10,23*,·
COc1cccc(Oc2ccc(OC)cc2C(=O)O)c1,i,6,26*,5
Fc1cccc(CO/N=C/c2c(-c3ccccc3)nc3ccc(Cl)cn23)c1,i,4,4,4
C[C@H]1COc2cc(N3CC[C@H](O)C3)ccc2S(=O)(=O)N1,i,2,62*,·
c1ccc(-c2nnc(-c3ccco3)o2)cc1,+,-1,-4,7
Cc1ccc(/C(N)=N/OC(=O)Cc2cccc3ccccc23)cc1,i,6,24*,11
COc1ccc(Nc2nc(=O)c3cc([N+](=O)[O-])ccc3s2)cc1,i,7,25*,·
COc1cc2ccccc2cc1C(=O)Nc1sc2c(c1C(N)=O)CCN(C(C)C)C2,+,3,6,31
C[C@H](CO)N1C[C@H](C)[C@@H](CN(C)C(=O)Nc2ccccc2F)Oc2ncc(Br)cc2C1=O,i,2,2,·
CO/N=C\C(=N\Nc1ccc(OC)cc1)C(=O)c1ccccc1,i,-6,38*,-8
Cc1oc2c(c(C)cc3oc(=O)c(CC(=O)NCC(=O)NCC(=O)NCC(C)O)c(C)c32)c1C (centres undefined),·,-8,65*,-4
Cc1cc(F)ccc1NS(=O)(=O)c1c(C)nc2scc(C)n2c1=O,i,1,2,-7
Oc1ccccc1C=NNC(=S)NN=Cc1ccccc1O,i,-3,-5,·
O=C(O)c1ccc2c(c1)[C@@H]1C=CC[C@@H]1[C@H](c1ccccn1)N2,i,91*,98*,6
CCc1ccc(OCC(=O)NNC(=S)NC(=O)C2CCCCC2)c(Br)c1,i,0,1,-20
c1ccc(C2NCCNC2c2ccccc2)cc1 (centres undefined),i,-4,-3,·
CC(C)C(=O)Nc1cccc(N2CCN(CCCN3C(=O)C4CCCCN4C3=O)CC2)c1 (centres undefined),i,5,23*,·
Cc1ccc(-c2csc3nc4c5ccccc5c(NCCCN5CCOCC5)nn4c(=O)c23)cc1,·,·,·,56*
COc1ccc(NC(=O)c2cnc(SCC(=O)NCCc3ccccc3)n(C)c2=O)cc1,i,0,2,41

# Screening data (PubChem)
